HT1080NT lethal – qHTS for induction of synthetic lethality in tumor cells producing 2HG: qHTS for the HT-1080-NT fibrosarcoma cell line | 360,000 compounds, 1.6% hits | HT-1080-NT fibrosarcoma viability, CellTiter-Glo ATP luminescence, 48 h | Potency, µM (doses to about 46.1 µM), without a hit: at the highest dose activity, negative = less viability, hits mostly cytotoxic;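 also: NT is the 2HG producing partner of a matched IDH1 knockdown line; 0% = DMSO-treated cells and -100% = media-only wells without cells; nearly all actives have a fitted effect of over 55% in size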
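Read-out is CellTiter-Glo luminescence after 10 minutes at room temperature, following 48 hours' compound treatment of HT-1080-NT cells (750 cells/well, RPMI, 5% FBS, 37 degrees C).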
HepG2 tox – qHTS for Inhibitors of TGF-b: Cytotox Counterscreen | HepG2 CAGA-GFP viability, ATP luminescence, 18 h | Potency, µM (series often up to 46.1 µM), inactives show at the top dose activity change, negative = cytotoxicity, usual class: cytotoxic | 410,000 compounds, 0.76% hits | AID 588856, 2011
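CellTiter-Glo luminescence gave cytotoxicity after 18 hours at 37 degrees C. The cells were HepG2 CAGA-GFP in 1% FBS DMEM, stimulated with 500 pg/mL TGF-beta after compound addition. %Activity was normalised to no-cell wells (complete cell-killing) and DMSO (no toxicity), and curves were fitted and classified.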
DT40 TDP1 CPT – qHTS for Inhibitors of human tyrosyl-DNA phosphodiesterase 1 (TDP1): qHTS in cells in presence of CPT; Potency, µM (titrated, usually from 46.2 µM), for inactives: at the highest dose activity change, negative = growth inhibition, most hits filed as inhibitors; 420,000 compounds, 12% hits; chicken DT40 Tdp1-/-;hTDP1 cells + 20 nM CPT, ATP luminescence, 48 h; also: % is scaled to controls: 0 for no effect and ±100 for the full control effect; nearly all actives have a fitted effect of over 55% in size
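Chicken DT40 Tdp1-/- cells complemented with human TDP1, 400 cells/well, exposed to compounds plus 20 nM camptothecin for at least 48 h at 37 C; viability read as ATP content by CellTiter-Glo luminescence.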
TDP1 cell noCPT – qHTS for Inhibitors of human tyrosyl-DNA phosphodiesterase 1 (TDP1): qHTS in cells in absence of CPT. 420,000 compounds, 15% hits. DT40 Tdp1-/- hTDP1 cells, no CPT, ATP luminescence, 48 h. Potency, µM (titrated, usually from 46.2 µM), inactives show at the top dose activity change, negative = growth inhibition, usual class: inhibitors; also: % is scaled to controls: 0 for no effect and ±100 for the full control effect; nearly all actives have a fitted effect of over 55% in size
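DT40 Tdp1-/-;hTDP1 cells, no CPT (DMSO vehicle only), 400 cells/well; compounds pin-transferred; ≥48 hr, 37 °C; CellTiter-Glo 30 min RT dark, luminescence read.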
TGFb inhibitor – qHTS for Inhibitors of TGF-b | HepG2 CAGA-GFP TGF-b/SMAD3 reporter, GFP fluorescence, 18 h; TGF-beta stimulated, 500 pg/mL final | Potency, µM (doses to about 46.1 µM), for inactives: top-dose activity, negative = inhibition, actives largely listed as inhibitors | 410,000 compounds, 1.2% hits | AID 588855, 2011; also: % is scaled to controls: 0 for no effect and ±100 for the full control effect; nearly all actives have a fitted effect of over 65% in size
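HEPG2 CAGA-GFP cells (1000/well, DMEM with 1% FBS) were pre-incubated 2 h at 37 degrees C, given compound by pin tool, then stimulated with TGF-beta at 500 pg/mL final for 18 h before per-cell GFP fluorescence imaging.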
HT1080 IDH1KD tx – qHTS for induction of synthetic lethality in tumor cells producing 2HG: qHTS for the HT-1080-IDH1KD cell line; HT-1080 IDH1 knockdown viability, ATP luminescence, 48 h; 360,000 compounds, 2% hits; Potency, µM (highest dose often 46.1 µM), inactives show at the top dose activity, negative = toxicity, most hits filed as cytotoxic; AID 686971, 2013;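 also: 0% = DMSO wells and -100% = cell-free medium wells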
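Assay cells: HT-1080 with IDH1 knockdown, 750 per well, RPMI/5% FBS. Exposure: 48 h at 37 °C following 2 h pre-incubation. Read: CellTiter-Glo luminescence; fitted concentration-response, curve class assigned.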
* marks the source's active call; other numbers are inactive results; ? = inconclusive; nt = not tested or not shown; [ ] = dose if it differs, or a comment. Rows were chosen to be rich in hits. Some 17% of all compounds tested hit in one or more screens of this group. Calls follow the shape of the dose curve; as a rule, active = well fitted curve in the direction sought with a large enough effect; inconclusive = small, poorly fitted or top-dose-only effect, or another doubt; inactive = no such curve, though single readings can be large; an effect the other way counts as inactive or inconclusive. Potency is read from the fitted curve at half-maximal effect.

SMILES	HT1080NT lethal	HepG2 tox	DT40 TDP1 CPT	TDP1 cell noCPT	TGFb inhibitor	HT1080 IDH1KD tx
COc1ccc(/C=N\Nc2ccc([N+](=O)[O-])cc2[N+](=O)[O-])c(C(=O)O)c1OC	-14%	5%	-28%	-23%	?	1%
CC1(c2nc3ccccc3[nH]2)c2ccccc2C(=O)N1Cc1ccccn1 (configuration not stated)	19%	nt	4%	-23%	nt	4%
O=c1c2sc3ccccc3c2n(Cc2cccc(F)c2)c(=O)n1Cc1ccccc1	nt	-2%	?	16µM*	-6%	nt
CC(C)C(=O)NNS(=O)(=O)c1ccccc1[N+](=O)[O-]	15%	16µM*	5%	-4%	-3%	4%
Cc1ccc(CNc2cc(C)nc3nc(-c4cccc(C)c4)nn23)cc1	nt	-18%	nt	nt	?	nt
CCc1ccc2[nH]c(=O)c(C(c3nnnn3CCOC)N3CCN(c4ccc(F)cc4)CC3)cc2c1 (configuration not stated)	?	-3%	?	?	-8%	?
CCc1ccc(C(O)c2ncc(-c3ccccc3Cl)[nH]2)cc1 (configuration not stated)	-7%	-14%	-17%	-25%	13%	-4%
Cc1nc(Nc2nc3ccccc3o2)nc2c1CCC2	-1%	-19%	?	21µM*	14%	-15%
COc1ccc(N2CCN(C(=O)C(C)n3c(=O)cc(C(F)(F)F)c4c(C)nn(C)c43)CC2)cc1 (configuration not stated)	nt	0%	12µM*	12µM*	0%	nt
CCC(=O)Nc1ccc(C(=O)N/N=C/c2cc(Br)c(OC)cc2OC)cc1	11%	-35%	-13%	?	?	18%
CCOC(=O)c1cc(-c2ccccc2)n(Cc2cc(CC)no2)n1	6%	4%	-15%	-17%	-2%	6%
Cn1c2nc3ccccc3c-2nc2ccccc21	1%	16%	18µM*	8.2µM*	4%	9%
Cc1ccc(S(=O)(=O)c2cnc3cc(C)nn3c2N)cc1	2%	0%	-6%	-2%	-11%	0%
CC(=O)Nc1cc2c3c(c1)CC(=O)N3CCC2	2%	10%	0%	-3%	9%	5%
Cc1ccc(-c2csc(N/N=C/C=C/c3ccccc3)n2)cc1	4%[9.24 µM]	-33%	?	?	-4%	?
O=S(=O)(Nc1ccc(-c2ccc3nncn3n2)cc1)c1cccc(F)c1	0%	-15%	-25%	-18%	-9%	-12%
CCOC(=O)c1ccc(OC(=O)c2cn(-c3ccc(C)cc3)c(=O)c3ccccc23)cc1	nt	-16%	16µM*	?	22%	nt
COc1cc2c(cc1OC)C(=O)C(Br)CC2 (configuration not stated)	?	16µM*	3.7µM*	4.6µM*	?	?
O=C(Nc1ccc(Cl)cc1)c1ccc2c(c1)N(Cc1ccccc1)C(=O)c1ccccc1S2(=O)=O	nt	-19%	16µM*	23µM*	?	nt
Ic1ccc(N2CCN(Cc3c[nH]c4ncccc34)CC2)cc1	?	-41%	11µM*	3.3µM*	-26%	?
O=C(Nc1cc(Cl)ccc1Cl)P(=O)(O)c1ccccc1	21%	-3%	-22%	-5%	13%	5%
COc1cc(OC)c(-c2cc(C(=O)NCc3ccc(F)cc3)c3c(-c4ccccc4)[nH]nc3n2)cc1OC	nt	11µM*	?	?	?	nt
COCCCNC(=O)c1c(N)n(-c2ccccc2)c2nc3ccccc3nc12	0%	-3%	?	18µM*	-26%	-13%
O=C1c2ccccc2C(c2nnnn2Cc2ccccc2)N1Cc1cccc(F)c1 (configuration not stated)	1%	nt	?	?	nt	7%
C=CCN(c1ccc(OC)cc1)S(=O)(=O)c1ccc(Cl)c(C(=O)OCC(=O)c2c(N)n(C)c(=O)n(C)c2=O)c1	1%	7%	?	?	0%	3%
SMILES	HT1080NT lethal	HepG2 tox	DT40 TDP1 CPT	TDP1 cell noCPT	TGFb inhibitor	HT1080 IDH1KD tx
O=C(Nc1cccc(S(=O)(=O)NC2=NCCCCC2)c1)c1ccc(Cl)cc1	-2%	-23%	23µM*	12µM*	-35%	-11%
Cc1ccc(OCC(=O)Nc2cccc(OCc3cc(=O)n4cccc(C)c4n3)c2)cc1C	nt	-2%	15µM*	18µM*	-18%	nt
COc1cc(/C=C(\C#N)c2nc3ccccc3[nH]2)c([N+](=O)[O-])cc1OCc1ccccc1	-3%	-12%	23µM*	18µM*	7%	-2%
Oc1ccc(-c2nc(-c3ccc(O)c(O)c3)cs2)cc1	?	-22%	8.2µM*	8.2µM*	?	?
CCOc1ccc(NC(=O)CN(C)C(=O)c2ccc(N3CCCC3)c([N+](=O)[O-])c2)cc1OCC	-1%	-45%	0%	-20%	-2%	-10%
COc1ccc2[nH]cc(CCN=C(NC(=O)c3ccccc3F)Nc3nc(C)cc(C)n3)c2c1	nt	0%	nt	nt	30%	nt
CCOC(=O)c1cnc2c(ccc3ccccc32)c1NCCCN(C)C	?	-38%	?	?	?	21µM*
COc1ccccc1CNc1nc(NCCOc2ccccc2Cl)c2sccc2n1	23µM*	-64%	10µM*	12µM*	?	?
COc1ccc(CCNC(=O)c2ccc(Cn3c(=O)c4ccccc4n(Cc4cc(C)ccc4C)c3=O)cc2)cc1OC	nt	1%	-17%	?	2%	nt
Clc1cccc(Cl)c1CNc1ccc(N2CCCC2)cc1	?	-3%	6.5µM*	16µM*	-22%	-27%
CCSc1nc(=S)cc(C)[nH]1	20%	5%	?	21µM*	-7%	22%
COCCCNC(=O)CN1C(=O)c2cccnc2Sc2ccccc21	nt	-1%	-7%	-9%	6%	nt
Cc1cc(Cl)ccc1OCC(=O)Nc1cccc(S(=O)(=O)NC2=NCCCCC2)c1	-4%	-26%	12µM*	18µM*	?	-12%
COc1cc(Cl)ccc1OCc1cc(C(=O)NC2CCc3ccccc32)no1 (configuration not stated)	?	-22%	-10%	-17%	4%	-18%

High-throughput results as filed in PubChem BioAssay.
